In PubChem BioAssay (Tox21) one finds Potency data, which are given here for 18 compounds.

Several values for one entry are separate records, joined by “and”; a condition that tells them apart may be missing. Equal values may be shown once. Results filed as inconclusive are left out. A number with no mark means an inactive call. Activity calls are given as the source filed them. Unless noted, calls follow the shape of the dose curve; as a rule, active = well fitted curve in the direction sought with a large enough effect in the repeat runs; inconclusive = weak or mixed curves; inactive = no such curve, though single readings can be large; an effect the other way counts as inactive or inconclusive.

Assay [1] can be described thus: qHTS assay to identify small molecule antagonists of the estrogen receptor alpha (ER-alpha) signaling pathway - cell viability counter screen (AID 743074; calls by dose curve;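 also: HEK293 cells carrying ER-alpha-UAS-bla reporter stimulated with 17beta-estradiol; nearly all actives have a fitted effect of over 45% in size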; also: potency is read from the fitted curve at half-maximal effect). On the technique in general: In qHTS, concentration-response curves come from the screen itself.
Assay [2] in a line: qHTS assay to identify small molecule antagonists of the estrogen receptor alpha (ER-alpha) signaling pathway using the BG1 cell line - cell viability counter screen (AID 743081).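 Also: compound given together with 17beta-estradiol as the ER stimulus; nearly all actives have a fitted effect of over 45% in size.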 Also: potency is read from the fitted curve at half-maximal effect.
Assay [3] has as its target Aromatase (Homo sapiens) (UniProt P11511). Put plainly: qHTS assay to identify aromatase inhibitors (AID 743083). Also: nearly all actives have a fitted effect of over 55% in size. Also: potency is read from the fitted curve at half-maximal effect.
The nature of assay [4]: qHTS assay to identify aromatase inhibitors - cell viability counter screen (AID 743084).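 Also: cells stimulated with testosterone during compound exposure; nearly all actives have a fitted effect of over 55% in size.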 Also: potency is read from the fitted curve at half-maximal effect.
Assay [5] addresses Aryl hydrocarbon receptor (Homo sapiens) (UniProt P35869). Put plainly: qHTS assay to identify small molecule that activate the aryl hydrocarbon receptor (AhR) signaling pathway (AID 743085).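 Also: HG2L7.5c1 human HepG2 liver cells with stably integrated DRE-driven firefly reporter; nearly all actives have a fitted effect of over 15% in size.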 In a few lines: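 Luminescence (ONE-Glo) from a dioxin-responsive-element luciferase reporter in HG2L7.5c1 HepG2 cells after 24 hr compound exposure at 37C; viability measured by CellTiter-Fluor fluorescence beforehand.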

A short description of assay [6]: qHTS assay to identify small molecule that activate the aryl hydrocarbon receptor (AhR) signaling pathway - cell viability counter screen (AID 743086). Also: nearly all actives have a fitted effect of over 45% in size. Also: potency is read from the fitted curve at half-maximal effect. In a few lines:
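HepG2-AhR-luc (HG2L7.5c1) cells, 4000/well, treated 24 h at 37 C with compound; viability measured as CellTiter-Fluor fluorescence after 30 min in the same wells as the luciferase read.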

Assay [7] has as its target Peroxisome proliferator-activated receptor gamma (Homo sapiens) (UniProt P37231). Put plainly: qHTS assay to identify small molecule agonists of the peroxisome proliferator-activated receptor gamma (PPARg) signaling pathway (AID 743094; active = well fitted activation curve with a large enough effect in the signal ratio in the repeat runs, not every such curve was filed as active; the % refers to the signal ratio; also: potency is read from the fitted curve at half-maximal effect). In a few lines: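 Beta-lactamase FRET fluorescence was the read-out after a 1 h room-temperature substrate step, following 17 h compound treatment at 37C of HEK293H cells expressing a UAS-driven bla reporter responsive to PPARg.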

The nature of assay [8]: qHTS assay to identify small molecule antagonists of the peroxisome proliferator-activated receptor gamma (PPARg) signaling pathway - cell viability counter screen (AID 743194). Also: nearly all actives have a fitted effect of over 55% in size. Also: potency is read from the fitted curve at half-maximal effect. In a few lines: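 Cytotoxicity counter screen in PPARg-bla HEK293H cells, same wells as reporter assay. Compounds plus 50 nM rosiglitazone (final) for 17 h at 37 C, then viability read by CellTiter-Glo luminescence.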

Assay [9] concerns the target Estrogen receptor (Homo sapiens) (UniProt P03372). Put plainly: qHTS assay to identify small molecule antagonists of the estrogen receptor alpha (ER-alpha) signaling pathway (AID 743069; active = well fitted curve in the direction sought with a large enough effect in the signal ratio in the repeat runs, not every such curve was filed as active; the % refers to the signal ratio). In a few lines: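 HEK293 ER-alpha-UAS-bla GripTite cells, held overnight in 2% charcoal-stripped FBS, 5,000 cells/well, preincubated 4 h, then compound plus 17beta-estradiol for 18 h at 37C. Beta-lactamase read by LiveBLAzer B/G FRET substrate, 2 h at room temperature.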

The target is the same in assay [10]. Put plainly: qHTS assay to identify small molecule agonists of the estrogen receptor alpha (ER-alpha) signaling pathway (AID 743075; calls by dose curve).
The target is the same in assay [11]. Put plainly: qHTS assay to identify small molecule agonists of the estrogen receptor alpha (ER-alpha) signaling pathway using the BG1 cell line (AID 743079). Also: nearly all actives have a fitted effect of over 20% in size. Also: potency is read from the fitted curve at half-maximal effect. The note with it: BG1Luc4E2 cells, ERE-luciferase agonist, 22 h; activation: at 70.3 µM (top of the series).
Assay [12] deals with Peroxisome proliferator-activated receptor gamma (Homo sapiens) (UniProt P37231). In words: qHTS assay to identify small molecule antagonists of the peroxisome proliferator-activated receptor gamma (PPARg) signaling pathway (AID 743191; calls by dose curve; also: nearly all actives have a fitted effect of over 30% in size; also: potency is read from the fitted curve at half-maximal effect). In a few lines: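 GeneBLAzer PPARg UAS-bla HEK293H cells, 5 h post-plating, exposed to compounds 17 h at 37C. LiveBLAzer B/G FRET substrate added for 1 h at room temperature; beta-lactamase reporter read by fluorescence intensity.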
Peroxisome proliferator-activated receptor gamma (Homo sapiens), sequence (P37231 whole entry, looked up): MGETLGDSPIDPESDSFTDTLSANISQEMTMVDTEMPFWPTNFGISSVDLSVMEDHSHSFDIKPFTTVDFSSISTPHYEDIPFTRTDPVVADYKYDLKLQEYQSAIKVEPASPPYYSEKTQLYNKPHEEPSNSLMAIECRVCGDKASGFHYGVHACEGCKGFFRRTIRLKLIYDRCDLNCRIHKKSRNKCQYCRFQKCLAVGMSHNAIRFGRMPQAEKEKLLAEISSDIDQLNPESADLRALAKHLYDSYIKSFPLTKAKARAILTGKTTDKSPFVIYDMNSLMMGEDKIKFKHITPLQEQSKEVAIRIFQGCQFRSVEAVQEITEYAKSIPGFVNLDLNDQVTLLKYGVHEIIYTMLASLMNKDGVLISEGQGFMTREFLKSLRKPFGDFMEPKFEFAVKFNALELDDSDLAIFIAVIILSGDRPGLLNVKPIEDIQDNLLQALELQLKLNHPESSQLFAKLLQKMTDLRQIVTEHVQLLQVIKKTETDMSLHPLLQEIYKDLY

Assay [13] can be described thus: qHTS assay for small molecule agonists of the antioxidant response element (ARE) signaling pathway - cell viability counter screen (AID 743203; calls by dose curve; also: nearly all actives have a fitted effect of over 55% in size; also: potency is read from the fitted curve at half-maximal effect). In a few lines: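 HepG2 cells carrying ARE-driven beta-lactamase; 2,000 cells/well; 5 hrs plating; compound pinned from DMSO; 16 hrs 37C/5% CO2; CellTiter-Glo added; 30 min RT; luminescence.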
Assay [14] in a line: qHTS assay for small molecule activators of the heat shock response signaling pathway - cell viability counter screen (AID 743209). Also: nearly all actives have a fitted effect of over 50% in size. Also: potency is read from the fitted curve at half-maximal effect. In a few lines:
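Luminescence from CellTiter-Glo, added after the beta-lactamase FRET read, gave the viability signal. Cells were HSE-bla HeLa treated with DMSO-dissolved compounds for 5 h at 37 C following overnight plating.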

Assay [15] deals with thyroid hormone receptor (rat, GH3 cells). In words: qHTS assay to identify small molecule agonists of the thyroid receptor (TR) signaling pathway (AID 743066; calls by dose curve).
Assay [16] is described as follows: qHTS assay for small molecule agonists of the antioxidant response element (ARE) signaling pathway (AID 743202; active = well fitted activation curve with a large enough effect in the signal ratio in the repeat runs, not every such curve was filed as active; the % refers to the signal ratio). In a few lines:
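ARE-bla HepG2 cells (beta-lactamase reporter under the antioxidant response element), plated 5 hours, then exposed to compounds 16 hours at 37 C. LiveBLAzer B/G FRET substrate added for 2 hours at room temperature; fluorescence intensity read.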

A short description of assay [17]: qHTS assay to identify small molecule antagonists of the estrogen receptor alpha (ER-alpha) signaling pathway using the BG1 cell line (AID 743080; calls by dose curve;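 also: BG1 cells stimulated with 17beta-estradiol alongside compound; nearly all actives have a fitted effect of over 25% in size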). The note with it: BG1Luc4E2 ERE-luciferase antagonist mode, luminescence; activity change, negative = inhibition: at 70.3 µM (top of the series). In a few lines:
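Luciferase inhibition measured with ONE-Glo after 30 min at RT in BG1Luc4E2 cells given test compounds and 17beta-estradiol for 21.5 h at 37 C; CellTiter-Fluor viability read in the same wells beforehand.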

Assay [18] is described as follows: qHTS assay for small molecule activators of the heat shock response signaling pathway (AID 743210; active = well fitted activation curve with a large enough effect in the signal ratio in the repeat runs, with a control signal flat, not every such curve was filed as active; the % refers to the signal ratio). In a few lines: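 HSE-bla HeLa cells (beta-lactamase reporter under heat shock response elements), plated overnight, then exposed to compounds 5 h at 37 C; LiveBLAzer B/G FRET substrate added, 2.5 h at room temperature, fluorescence intensity read.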

Estrogen receptor (Homo sapiens), sequence (P03372 whole entry, looked up): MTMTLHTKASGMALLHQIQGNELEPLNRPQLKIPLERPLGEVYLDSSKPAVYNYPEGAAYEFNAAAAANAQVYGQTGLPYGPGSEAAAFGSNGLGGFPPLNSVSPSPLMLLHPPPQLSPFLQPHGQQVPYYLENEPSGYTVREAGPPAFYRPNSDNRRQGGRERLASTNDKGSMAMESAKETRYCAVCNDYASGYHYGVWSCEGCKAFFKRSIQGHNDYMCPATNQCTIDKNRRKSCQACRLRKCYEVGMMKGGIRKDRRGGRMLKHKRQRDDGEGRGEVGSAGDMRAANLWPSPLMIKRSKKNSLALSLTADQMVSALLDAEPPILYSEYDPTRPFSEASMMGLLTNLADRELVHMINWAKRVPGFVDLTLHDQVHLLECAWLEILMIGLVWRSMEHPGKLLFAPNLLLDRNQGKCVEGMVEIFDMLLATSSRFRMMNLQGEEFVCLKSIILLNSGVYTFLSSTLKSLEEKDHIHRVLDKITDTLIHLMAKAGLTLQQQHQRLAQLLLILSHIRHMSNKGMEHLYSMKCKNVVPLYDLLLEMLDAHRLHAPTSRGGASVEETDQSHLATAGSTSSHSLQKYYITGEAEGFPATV
Aryl hydrocarbon receptor (Homo sapiens), sequence (P35869 whole entry, looked up): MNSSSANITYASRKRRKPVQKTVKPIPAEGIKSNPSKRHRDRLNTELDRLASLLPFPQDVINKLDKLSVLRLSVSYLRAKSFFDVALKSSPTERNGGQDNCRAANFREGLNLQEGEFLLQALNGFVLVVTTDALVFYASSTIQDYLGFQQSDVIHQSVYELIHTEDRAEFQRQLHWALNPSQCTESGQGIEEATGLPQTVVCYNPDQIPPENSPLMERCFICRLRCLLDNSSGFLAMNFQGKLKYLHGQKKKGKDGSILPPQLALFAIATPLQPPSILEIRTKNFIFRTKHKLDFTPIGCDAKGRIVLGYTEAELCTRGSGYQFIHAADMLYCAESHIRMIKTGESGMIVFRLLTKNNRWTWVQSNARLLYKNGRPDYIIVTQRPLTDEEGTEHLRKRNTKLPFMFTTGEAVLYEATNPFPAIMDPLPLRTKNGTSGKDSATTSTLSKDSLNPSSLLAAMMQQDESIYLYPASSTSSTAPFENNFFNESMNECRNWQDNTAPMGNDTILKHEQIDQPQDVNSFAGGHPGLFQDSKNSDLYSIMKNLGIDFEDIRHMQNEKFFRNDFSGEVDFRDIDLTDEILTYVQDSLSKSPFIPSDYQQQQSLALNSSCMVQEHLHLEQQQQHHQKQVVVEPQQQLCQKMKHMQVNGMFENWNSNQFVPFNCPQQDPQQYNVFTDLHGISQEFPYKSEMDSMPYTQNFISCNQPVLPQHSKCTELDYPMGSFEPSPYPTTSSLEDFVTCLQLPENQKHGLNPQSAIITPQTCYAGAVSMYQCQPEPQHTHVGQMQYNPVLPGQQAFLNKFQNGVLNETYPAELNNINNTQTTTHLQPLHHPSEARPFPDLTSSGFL
Aromatase (Homo sapiens), sequence (P11511 whole entry, looked up): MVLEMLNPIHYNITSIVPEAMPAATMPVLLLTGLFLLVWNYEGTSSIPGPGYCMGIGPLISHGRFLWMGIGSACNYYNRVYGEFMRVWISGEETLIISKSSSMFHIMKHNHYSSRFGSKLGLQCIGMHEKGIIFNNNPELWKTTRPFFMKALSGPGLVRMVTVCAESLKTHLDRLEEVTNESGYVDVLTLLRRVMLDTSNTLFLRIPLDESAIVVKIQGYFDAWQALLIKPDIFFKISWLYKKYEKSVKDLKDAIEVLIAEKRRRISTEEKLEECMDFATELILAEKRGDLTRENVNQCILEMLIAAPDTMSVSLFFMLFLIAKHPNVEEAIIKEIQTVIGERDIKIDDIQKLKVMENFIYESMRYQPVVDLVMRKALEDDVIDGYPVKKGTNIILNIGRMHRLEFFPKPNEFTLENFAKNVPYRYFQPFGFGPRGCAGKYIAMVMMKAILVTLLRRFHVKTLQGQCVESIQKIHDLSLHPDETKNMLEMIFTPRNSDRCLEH

With `Cc1cccc(C)c1NC(=O)CN1CCN(CCCC(c2ccc(F)cc2)c2ccc(F)cc2)CC1`, the Potency result in [1], in assay [2], in assay [3], in assay [4], in [5] and in assay [7] was “inactive” each time. In addition, the Potency in assay [6] was 11.4 µM (active); in assay [8], 26.6 µM (active).

Consider `CCCCOc1ccc(C(=O)CCN2CCCCC2)cc1`, for which the Potency result in assay [9], in [1], in assay [10], in assay [2], in assay [3] and in assay [4] was “inactive” each time. For the same compound, the Potency entry in assay [6], in assay [7], in [12], in assay [8] and in assay [14] was “inactive” each time. Besides, the results for the Potency in [11] and in assay [13] were 4.52 µM (active) and 26.6 µM (active), respectively.

For the compound `CCC1(c2cnc[nH]2)Cc2ccccc2C1`, the Potency entry in [8], in [13] and in assay [14] was “inactive” throughout.

As for `Cc1c(-c2ccc(O)cc2)n(Cc2ccc(OCCN3CCCCCC3)cc2)c2ccc(O)cc12`, the Potency entry in assay [1], in [4] and in assay [14] was “inactive” throughout. For the same compound, the Potency in assay [3] was 0.0211 µM (active); in assay [8] it was 29.8 µM (active).

As for `O=C1OC(OC(=O)c2cccnc2Nc2cccc(C(F)(F)F)c2)c2ccccc21` (stereo not drawn), the Potency result in [15], in assay [1], in assay [2], in assay [3], in assay [4] and in assay [5] was “inactive” throughout. Moreover, the Potency entry in [6], in assay [7], in assay [8], in assay [13] and in [14] was “inactive” in each case. For the same compound, in assay [12], the Potency was 11.9 µM (active).

On to `CCCCC(CC)COC(=O)c1ccc(O)cc1` (stereo not drawn), for which the Potency entry in assay [15], in assay [2], in assay [5], in assay [6] and in assay [13] was “inactive” each time. In addition, the Potency in [1] is 54.7 µM (active); in assay [3] it was 15.3 µM (active) and 19.3 µM (active); in assay [4], 27.2 µM (active); in [8], 48.8 µM (active); in assay [14] it was 24.5 µM (active).

`NCCCC(O)(P(=O)(O)O)P(=O)(O)O`: the Potency entry in assay [15], in assay [1], in [2], in assay [4], in assay [6] and in assay [8] was “inactive” throughout. Also, the Potency entry in assay [16] and in assay [14] was “inactive” each time.

Turning to `CC(O)C#CC(C)O` (stereo not drawn), the Potency entry in assay [15], in [1], in assay [10], in assay [11], in assay [2] and in assay [5] was “inactive” each time. Further, the Potency entry in [6] is “inactive”. In addition, the Potency in assay [4] is 30.3 µM (active); in [7] it was 54.4 µM (active); in assay [14], 21.7 µM (active).

Consider `COc1ccc(-n2nc(CCC(=O)N(C)O)cc2-c2ccc(Cl)cc2)cc1`, for which the Potency in assay [12] was 3.76 µM (active). Also, the Potency result in assay [8], in [13] and in assay [14] was “inactive” each time.

Consider `C=CC(C)(CCC=C(C)C)OC(=O)/C=C/c1ccccc1` (stereo not drawn), for which the Potency result in assay [9], in assay [1], in [10], in assay [17], in assay [2] and in assay [3] was “inactive” throughout. For the same compound, the Potency entry in assay [5], in assay [6], in assay [7], in assay [8] and in assay [13] was “inactive” throughout. The Potency in [11] is 61.1 µM (active).

In the case of `Clc1ccc(C(c2ccccc2Cl)C(Cl)Cl)cc1` (stereo not drawn), the Potency result in assay [15], in assay [1], in assay [2], in assay [3], in assay [4] and in assay [5] was “inactive” each time. The Potency entry in assay [6], in assay [7], in [12], in assay [13] and in [14] was “inactive” in each case. Also, in [8], the Potency is 54.9 µM (active).

For the compound `CCCCCCCCCCCC(=O)N(CC)CC`, the Potency result in [15], in assay [1], in [2], in [3], in [4] and in assay [5] was “inactive” each time. Also, the Potency entry in [6], in assay [7], in assay [8], in assay [16], in [13] and in assay [14] was “inactive” each time. Besides, the Potency result in assay [18] was “inactive”.

On to `CC(NCCC(c1ccccc1)c1ccccc1)c1ccccc1` (stereo not drawn), for which the Potency in assay [1] was 23.9 µM (active); in assay [3], 29.8 µM (active); in assay [6] it was 26.6 µM (active); in [8], 23.7 µM (active); in assay [13], 33.5 µM (active). Further, the Potency entry in [5] and in [7] was “inactive” in each case.

As for `CN(Cc1cc(Br)cc(Br)c1N)C1CCCCC1`, the Potency result in [15], in assay [1], in assay [10], in [17], in assay [2] and in [3] was “inactive” throughout. Besides, the Potency entry in assay [4], in [5], in assay [6], in assay [7], in assay [12] and in [8] was “inactive” in each case. Further, in [13], the Potency result is “inactive”.

For the compound `O=C1NCN(c2ccccc2)C12CCN(CCCC(c1ccc(F)cc1)c1ccc(F)cc1)CC2`, the Potency in assay [2] was 26.6 µM (active); in assay [8], 26.6 µM (active); in assay [13], 29.8 µM (active). In assay [6], the Potency result was “inactive”.

As for `CSc1c(Cl)c(Cl)c(Cl)c(Cl)c1Cl`, the Potency entry in assay [2], in assay [3], in assay [4], in assay [5], in assay [6] and in [7] was “inactive” in each case.

Turning to `CN1[C@@H]2CC[C@H]1CC(OC(=O)C(CO)c1ccccc1)C2` (stereo partly drawn), the Potency entry in [1], in [2], in [3], in assay [4], in assay [6] and in assay [8] was “inactive” each time. In addition, in assay [14], the Potency result is “inactive”.

As for `CNC(=S)NN`, the Potency entry in assay [15], in assay [1], in assay [10], in assay [2], in [5] and in [7] was “inactive” each time. In addition, the Potency result in assay [12] and in assay [8] was “inactive” each time. The figures for the Potency in assay [3], in assay [6] and in assay [14] were 61.1 µM (active), 19.3 µM (active) and 24.5 µM (active), respectively.
